GALC G270D act: A Novel Cell-Based Assay to Identify Small Molecules for B -Galactocerebrosidase; P54803; 145M-Twi-hGALC-G270D cells (Twitcher mouse brain line with human GALC G270D), HMU-beta-Gal fluorescence, 48 h; Potency, µM (titrated, usually from 57.5 µM), most hits filed as activators; hit rate 0.1% among 45,000; AID 1159614, 2016; note: potency is the fitted concentration of half-maximal effect; 0% is about no effect; nearly all actives have a fitted effect of over 65% in size
Target sequence (P54803 whole entry G286D): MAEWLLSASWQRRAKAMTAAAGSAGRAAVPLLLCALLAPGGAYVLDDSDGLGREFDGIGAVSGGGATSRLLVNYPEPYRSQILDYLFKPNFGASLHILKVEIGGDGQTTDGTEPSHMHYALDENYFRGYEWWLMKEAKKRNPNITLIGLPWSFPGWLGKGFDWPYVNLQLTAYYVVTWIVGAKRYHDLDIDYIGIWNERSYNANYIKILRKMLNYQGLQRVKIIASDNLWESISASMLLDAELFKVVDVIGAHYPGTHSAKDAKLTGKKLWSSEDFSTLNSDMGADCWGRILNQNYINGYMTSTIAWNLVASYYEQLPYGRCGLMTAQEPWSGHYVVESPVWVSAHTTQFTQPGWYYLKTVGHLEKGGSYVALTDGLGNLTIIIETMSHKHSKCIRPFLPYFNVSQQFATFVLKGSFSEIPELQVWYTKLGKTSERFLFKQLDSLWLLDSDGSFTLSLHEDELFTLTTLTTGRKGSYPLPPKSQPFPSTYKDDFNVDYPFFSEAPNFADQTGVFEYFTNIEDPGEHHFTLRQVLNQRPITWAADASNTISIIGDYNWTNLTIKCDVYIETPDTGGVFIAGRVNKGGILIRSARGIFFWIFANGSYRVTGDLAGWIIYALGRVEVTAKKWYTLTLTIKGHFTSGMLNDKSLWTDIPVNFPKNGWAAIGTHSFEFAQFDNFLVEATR
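Live 145M-Twi cells (Twitcher mouse brain-derived, GALC-null) stably expressing human GALC-G270D, with a wild-type GALC line, were compound-treated. Residual GALC activity was then read as fluorescence from 0.1 mM final HMU-β-gal at pH 5.2; higher signal means activation.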
B2AR arrestin ag: qHTS assay of beta-arrestin-biased ligands of beta2-adrenergic receptor: NCGC Sytravon Library Screen; Beta-2 adrenergic receptor (Homo sapiens), P07550; HTLA Tango cells, beta-arrestin recruitment, luciferase luminescence, 18 h; Potency, µM (titrated, usually from 46.1 µM), most hits filed as activators; 44,000 tested, under 10 active; AID 1347077, 2019;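 note: potency is the fitted concentration of half-maximal effect; 0% = DMSO and full agonism = EC100 isoproterenol or metaproterenol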
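Tango cells (recombinant beta2-AR, beta-arrestin, tTA-driven luciferase), 1500/well in DMEM 1% FBS, treated 18 h at 37 °C with compounds up to 46 µM; luciferin mix added, luminescence read after 15 min; %activity curves fitted and curve-classed.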
GPR32 ag: qHTS for Agonists of Human Resolvin D1 Receptor DRV1; Probable G-protein coupled receptor 32 (Homo sapiens), O75388; CHO-K1 GPR32 beta-arrestin PathHunter luminescence, 90 min; zero percent set by DMSO-only wells; activation, % at 76.9 µM; hit rate 2.5% among 48,000;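 active = activation of at least 60% and not above a set upper limit, about 1 call in 100 departs from these limits; inconclusive = activation of 40% to 60%, or above that upper limit; inactive = activation under 40%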; note: 0% is about no effect
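Cells are plated overnight, treated with compounds in DMSO for 90 minutes at 37 °C, and developed with PathHunter detection reagent for 1 hour before luminescence is read; signal reflects beta-arrestin binding to GPR32 in engineered CHO-K1 cells.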
FH mod: Identification of activators of human fumarate hydratase by quantitative high-throughput screening. hit rate 0.22% among 54,000. AID 1347055, 2019. Potency, µM (series often up to 79.9 µM), without a hit: at the top dose activity change, negative = inhibition, usual class: inhibitors. FH coupled MDH/diaphorase resazurin fluorescence, 15 min; note: potency is the fitted concentration of half-maximal effect; % is set by controls: 0 for no effect and ±100 for the full control effect; the screen sought activators but most active calls are inhibition curves; nearly all actives have a fitted effect of over 45% in size
* marks the source's active call; other numbers are inactive results; i = inactive; ? = inconclusive; / = no result given; ! = a repeat was not active; [ ] = another dose, or the depositor's remark. Most compounds without a hit are left out; they make up all but 2.8% or so of the library. Unless noted, calls come from the whole dose curve; as a rule, active = well fitted curve in the direction sought with a large enough effect; inconclusive = small, poorly fitted or top-dose-only effect, or another doubt; inactive = no such curve, though single readings can be large; an effect the other way counts as inactive or inconclusive.

SMILES	GALC G270D act	B2AR arrestin ag	GPR32 ag	FH mod
O=C(c1ccc(F)cc1)N1CCN(CCc2ccncc2)CC1	i	i	3.7	-14.5%
CCOC(=O)c1cccc(NC(=O)c2cc3cc4cc(OC)ccc4nc3s2)c1	i	i	100.8*	-1.1%
CCn1c(=O)cc(OCC(=O)N2CCN(c3ccc(C(C)=O)cc3)CC2)c2ccccc21	i	i	13.8	-7.8%
C=Cc1ccc(Cn2c(C(=O)O)c(CNCCc3ccco3)c3ccc(C)cc32)cc1	i	i	88.5*	-11.8%
Cc1c(Cl)cccc1-c1ccc(C(=O)Nc2ccc(F)cc2)o1	i	i	60.8*	-19.7%
O=C(c1ccc2c(c1)CCN2S(=O)(=O)c1ccccc1)N1CCN(c2cccc(Cl)c2)CC1	i	i	-15.6	-20.0%
COc1cc2c(c(O)c1OC/C=C(\C)CC/C=C(/C)CCC=C(C)C)CN(C(CCC(=O)O)C(=O)O)C2=O (stereo not drawn)	/	/	/	-11.9%[53.3 µM]
CCCCCn1c(=O)[nH]c2cc(C(=O)N3CCN(c4ccccc4)CC3)ccc2c1=O	i	i	26.5	-0.9%
CCOCCCNC(=O)c1c[nH]c2ccc(S(=O)(=O)Nc3cccc(Cl)c3C)cc2c1=O	i	i	64.9*	-24.4%
O=c1cc(-c2ccccc2)oc2c(O)c(O)ccc12	/	/	/	15.8µM*
COc1ccc2c(C)c(CCC(=O)NCCc3ccc(Cl)cc3)c(=O)oc2c1	/	i	107.5*	/
O=C(NCCCN1CCN(c2ccccc2)CC1)c1cc2c(s1)-c1ccccc1OC2	i	i	0.1	-19.9%
CCc1ccc(Sc2cc(C(=O)NC(C)CC)c3ccccc3n2)cc1 (stereo not drawn)	i	i	74.7*	-17.7%
COc1cccc(Nc2c3c(nc4nncn24)CCC3)c1	i	i	-8.0	5.6%
Cc1c(-c2cccc(NC(=O)c3ccc(F)c(F)c3)c2)nc2ncccn12	i	i	64.1*	-6.8%
O=C(O)CN(CCOCCOCCN(CC(=O)O)CC(=O)O)CC(=O)O	i[0.46 µM]	/	0.9	-1.9%[53.3 µM]
C[C@@H]1C[C@@H](O)[C@@]2(CO)C(CO)=CCC[C@@H]2[C@@]12C[C@@H](c1ccoc1)OC2=O	/	/	/	0.4%[53.3 µM]
COC(=O)N(C)c1c(N)nc(-c2nn(Cc3ccccc3F)c3ncccc23)nc1N	/	/	/	6.4%
O=C(O)CN(CCN(CC(=O)O)CC(=O)O)CCN(CC(=O)O)CC(=O)O	i	/	70.2*!	-7.8%[53.3 µM]
O=C(CSc1nc2c(c(=O)[nH]1)CCC2)Nc1cc(C(F)(F)F)ccc1Cl	i	i	82.6*	-5.1%
Cc1ncc(CCCN(C)C)cc1Nc1ncc2c(n1)-c1ccc(C(F)(F)F)cc1NC(=S)C2	/	/	/	23.1%
CCOc1ccccc1C1CC(=O)NC(C)=C1C(=O)OCc1ccc(C)cc1 (stereo not drawn)	i	i	60.5*	-21.2%
O=C(Cc1ccc(Cl)cc1)Nc1ccc2oc(-c3ccccc3)nc2c1	i	i	12.9	1.3%
COc1ccc2c(CNCCc3ccco3)c(C(=O)O)n(Cc3ccccc3)c2c1	i	i	-7.0	-32.8%
CCOc1ccc(S(=O)(=O)N2CCC(n3c(C)nc4cccnc43)CC2)cc1	i	i	75.6*	-11.8%
SMILES	GALC G270D act	B2AR arrestin ag	GPR32 ag	FH mod
O=C(CCCCCn1c(=O)[nH]c2ccccc2c1=O)N1CCN(c2cccc(C(F)(F)F)c2)CC1	i	i	-9.9	-12.8%
CCNc1nc(NCc2ccc(F)cc2)c2cnn(C)c2n1	i	i	72.2*	1.0%
CCn1c(=O)cc(OCC(=O)N2CCN(c3ccc(OC)cc3)CC2)c2ccccc21	i	i	80.8*	-13.4%
Cc1ccc(NC(=O)CC2Oc3ccc(C)cc3NC2=O)c(C)c1 (stereo not drawn)	i	i	0.2	-2.7%
CCC(C(=O)OCc1cc(=O)n2nc(CCOC)sc2n1)c1ccccc1 (stereo not drawn)	i	i	-13.3	?
COc1ccc(NC(=O)Cn2cnc3ccc(S(=O)(=O)N4CCC(C)CC4)cc3c2=O)cc1OC	i	i	112.9*	-16.0%
CCC/C=C/C=C/C1CC(O)C(O)C(=O)C1CO (stereo not drawn)	/	/	/	0.5%
O=C1NC(=O)/C(=C/c2ccc3nccc(-c4ccncc4)c3c2)S1	/	/	/	31.6µM*
O=C(Nc1cccc(C(F)(F)F)c1)C1CCN(c2nnc(-n3cccc3)s2)CC1	i	i	93.8*	-6.3%
CC(=O)[C@@H]1CC[C@]2(C(=O)O)CC[C@]3(C)C(CCC4[C@@]5(C)CC[C@H](O)C(C)(C)C5CC[C@]43C)C12 (stereo partly drawn)	/	/	/	0.9%[53.3 µM]
CC(=O)SCC(=O)c1ccc(NS(=O)(=O)c2ccc(OCCCN(C)C)cc2)nc1	/	/	/	1.4%
CC(=O)c1ccc(NC(=O)C2CCC(CNS(=O)(=O)c3cccs3)CC2)cc1 (stereo not drawn)	i	i	107.7*	-22.5%
CCOc1ccc(NS(=O)(=O)c2ccc3[nH]cc(C(=O)NCc4ccco4)c(=O)c3c2)cc1	i	i	67.3*	-1.8%
O=C(/C=C/c1ccccc1)OC[C@H]1O[C@@H](OC(=O)c2cc(O)c(O)c(O)c2)[C@H](O)[C@@H](O)[C@@H]1O	/	/	/	-18.1%[53.3 µM]
COc1ccc(OC)c(NC(=O)Cn2cnc3ccc(S(=O)(=O)N4CCC(C)CC4)cc3c2=O)c1	i	i	-14.2	-14.9%
COc1ccc(Cn2c(C(=O)O)c(CNCCc3ccco3)c3ccc(C)cc32)cc1	i	i	103.9*	-18.8%
Cc1nc2n(c(=O)c1CCN1CCC(c3noc4cc(F)ccc34)CC1)CCCC2O (stereo not drawn)	/	/	-2.9	-17.6%[53.3 µM]
Cc1noc(-c2ccc(-c3ccc(CC(=O)O)cc3)cc2)c1NC(=O)O[C@H](C)c1ccccc1Cl	/	/	/	-18.8%
CC1=C(C(=O)O[C@@H]2O[C@H](COC3OCC(O)C(O)C3O)[C@@H](O)[C@H](O)[C@H]2O)C(C)(C)CCC1 (stereo partly drawn)	/	/	/	-0.3%[53.3 µM]
CCCCN(CC)C(=O)c1cc2c(=O)n3cccc(C)c3nc2s1	25.1µM*	i	?	?
COc1ccc(-n2c(SCC(=O)N3CCc4ccccc43)nc3c([nH]c4ccccc43)c2=O)cc1	i	i	110.5*	2.3%
